Compound activity as filed in PubChem.
Hits are enriched below; roughly 3.2% of the tested compounds scored in any of these assays.
PHOSPHO1 inh – inhibitors of human PHOSPHO1 phosphatase; hit rate 1.1% among 290,000; inhibition, % at 13.3 µM; AID 1565; recombinant PHOSPHO1, absorbance phosphatase assay; in the data active means inhibition above about 60%
ANO1 activ – activators or potentiators of mouse TMEM16A chloride channel | Q8BHY3 | HEK293 TMEM16A/YFP-H148Q/I152L, iodide quench fluorescence; hits give low values | B-score at 10 µM | hit rate 0.3% among 340,000 | AID 623877;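 active means fluorescence-ratio B-score plate-corrected deviation score at least 3 library SD below zero, with starting fluorescence score within 5 deviations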;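 further: channel opened by trigger with iodide after compound preincubation; score built on the fluorescence ratio of max minus min over baseline; more negative score means more quench and so TMEM16A activation or potentiation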
Target sequence (Q8BHY3 whole entry, looked up): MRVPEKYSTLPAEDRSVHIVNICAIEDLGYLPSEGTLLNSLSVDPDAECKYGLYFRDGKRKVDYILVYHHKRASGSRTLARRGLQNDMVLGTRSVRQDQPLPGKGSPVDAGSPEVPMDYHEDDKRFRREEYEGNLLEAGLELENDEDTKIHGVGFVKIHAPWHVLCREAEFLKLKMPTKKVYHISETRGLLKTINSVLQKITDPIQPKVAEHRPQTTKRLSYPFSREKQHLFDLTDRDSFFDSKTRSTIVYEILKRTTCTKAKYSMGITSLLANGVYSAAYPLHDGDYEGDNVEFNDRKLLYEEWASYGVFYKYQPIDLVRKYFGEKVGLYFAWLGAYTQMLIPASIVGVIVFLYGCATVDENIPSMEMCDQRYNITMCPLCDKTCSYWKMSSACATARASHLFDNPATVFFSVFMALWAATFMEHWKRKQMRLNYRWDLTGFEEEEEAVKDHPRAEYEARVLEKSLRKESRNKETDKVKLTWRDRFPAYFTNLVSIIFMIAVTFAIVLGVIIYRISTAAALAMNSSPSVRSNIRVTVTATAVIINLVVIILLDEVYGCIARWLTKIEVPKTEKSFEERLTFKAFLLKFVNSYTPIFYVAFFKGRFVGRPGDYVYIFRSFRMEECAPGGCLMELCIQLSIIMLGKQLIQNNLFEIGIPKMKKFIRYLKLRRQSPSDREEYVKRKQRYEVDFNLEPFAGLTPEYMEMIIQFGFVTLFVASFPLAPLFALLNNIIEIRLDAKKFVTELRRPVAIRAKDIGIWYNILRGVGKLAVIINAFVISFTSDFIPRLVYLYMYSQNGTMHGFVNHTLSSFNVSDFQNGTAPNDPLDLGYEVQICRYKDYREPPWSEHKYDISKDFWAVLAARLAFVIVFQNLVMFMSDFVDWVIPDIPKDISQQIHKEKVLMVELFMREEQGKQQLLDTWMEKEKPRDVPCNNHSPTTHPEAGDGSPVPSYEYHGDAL
CHT allo act – allosteric activators of human choline transporter CHT; Q9GZV3; CHT-expressing cells, membrane potential dye, choline EC20; hits give high values; LV-AA mutant CHT in HEK293 cells; B-score at 10 µM; hit rate 0.49% among 310,000; AID 488977;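 active means initial fluorescence not abnormally high and integrated response B-score, plate-corrected, over 3 SD above library mean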
HDAC3 inhib – inhibitors of human histone deacetylase 3; recombinant HDAC3, fluorogenic peptide/trypsin coupled, fluorescence; inhibition, % at 8.3 µM; hit rate 0.15% among 320,000; AID 2718; in the data active means inhibition above about 26%, passing the limit was not always enough
CHT inh – inhibits the human high affinity choline transporter; Q9GZV3; CHT-expressing cells, membrane potential dye, choline response; hits give low values; B-score at 10 µM; hit rate 0.86% among 310,000; AID 488975;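 active means B-score over 3 SD under the library average, and starting fluorescence ratio not unusually high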;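 further: choline stimulus applied at its EC90 after an EC20 pre-addition; B-score computed on integrated fluorescence ratio after choline addition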
TMEM16A inh – mouse TMEM16A channel inhibition, primary screen; hit rate 1.2% among 310,000; normalized B-score (activity score, 25-100; higher = stronger inhibition) at 10 µM; Q8BHY3; HEK293 TMEM16A/YFP iodide influx fluorescence, ionomycin;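 active means ratio plate-corrected score three or more library SD toward inhibition, starting fluorescence score within five deviations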;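 further: score derived from kinetic fluorescence span divided by baseline fluorescence per well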
Starred values were filed as active, the others as inactive; i = inactive; ? = inconclusive; . = no result shown.

SMILES	PHOSPHO1 inh	ANO1 activ	CHT allo act	HDAC3 inhib	CHT inh	TMEM16A inh
CCCCOC1(c2ccccc2)NC(=S)NN=C1c1ccccc1 (stereo not drawn)	71*	.	i	1	i	i
COc1cccc(-c2nc(=S)c3c(o2)CCCC3)c1	61*	i	i	7	i	i
O=C(CCSc1nnc(-c2ccccc2)o1)N1CCOCC1	0	i	i	2	i	i
COc1ccc(C2C(C(=O)OCC(=O)N3CCCCC3)CCC(=O)N2c2ccc(OC)cc2)cc1 (stereo not drawn)	68*	i	i	1	i	i
CC1CN(S(=O)(=O)c2cccc(C(=O)OCC(=O)Nc3ccc4c(c3)OCO4)c2)CC(C)O1 (stereo not drawn)	62*	i	i	6	i	i
Cc1cc(OCC(=O)Nc2ccc(N3CCN(C(=O)c4ccco4)CC3)cc2)cc(C)c1Cl	73*	i	i	3	i	i
C/C(CC(=O)Nc1cccc(C(F)(F)F)c1)=N\NC(=O)Cc1ccccc1	0	i	i	1	i	i
CCOc1cc(C(=O)NC2CCCCCCC2)cc(OCC)c1OCC	.	i	i	-3	i	i
C[C@H](CO)N1C[C@H](C)[C@@H](CN(C)C(=O)NC2CCCCC2)Oc2c(NS(=O)(=O)c3ccccc3)cccc2C1=O	.	i	.	-3	.	.
CS(=O)(=O)N1N=C(c2cccs2)CC1c1ccccc1O (stereo not drawn)	60*	i	i	?	i	i
COc1cc(CCNC(=O)c2ccccc2NC(=O)C2=C(C)OCCS2)cc(OC)c1OC	64*	i	i	-3	i	i
Cc1cccc(N2CC(C(=O)OCc3ccc([N+](=O)[O-])cc3)CC2=O)c1 (stereo not drawn)	60*	i	i	-2	i	i
C/C(=N\Nc1ccc(Cl)cc1)c1ccccn1	94*	i	i	-2	i	i
COc1cc(/C=N/NC(=O)C(=O)NCc2ccco2)cc(Br)c1O	85*	i	i	5	i	i
NC(=O)c1c(/N=C/c2cccnc2)sc2c1CCCC2	77*	i	i	-16	i	i
Cc1c(N2C(=O)/C(=C/c3ccc(N(C)C)cc3)N(C)C2=S)c(=O)n(-c2ccccc2)n1C	.	-8*	.	.	.	.
CCCCCC(=O)Nc1nc(C)c(-c2csc(Nc3cc(Cl)ccc3C)n2)s1	70*	i	i	-4	i	i
O=C(Oc1ccc2ccc(=O)oc2c1)c1cccs1	-10	i	i	30*	i	i
Cc1nc(NCCCn2ccnc2)c2oc3ccccc3c2n1	-6	i	i	-1	i	i
CNCCNC[C@H](Cc1cccc2ccccc12)NCCc1ccccc1	.	i	.	0	.	.
CCOC(=O)c1cnc(SCC(=O)Nc2sc(C)c(C)c2C#N)nc1N	92*	i	i	0	i	i
O=C(/C=C/c1cccc([N+](=O)[O-])c1)NCCSCc1cccc(Cl)c1	3	i	i	-4	i	100*
O=C(Nc1cccc(C(=O)O)c1)/C(=C\c1ccccc1Cl)NC(=O)c1ccco1	35	i	i	-2	i	i
O=C(Nc1ncc(Cc2cccc([N+](=O)[O-])c2)s1)c1ccco1	60*	i	i	3	i	i
CCCCOc1ccc(-c2nc(=S)[nH][nH]2)cc1	80*	i	i	?	i	i
SMILES	PHOSPHO1 inh	ANO1 activ	CHT allo act	HDAC3 inhib	CHT inh	TMEM16A inh
Cc1ccn2cc(CCNS(=O)(=O)c3ccc4ccccc4c3)nc2c1	25	i	i	0	i	i
CCc1nnc(NS(=O)(=O)c2ccc(NC(=O)c3cc(Cl)ccc3[N+](=O)[O-])cc2)s1	29	i	i	3	i	i
Cc1ccccc1-c1n[nH]c(=S)o1	96*	i	i	-6	i	i
CCOC(=O)c1sc2cc([N+](=O)[O-])cc(SCCO)c2c1N	-4	i	i	3	i	i
N/C(Cn1cncn1)=N\NC(=O)C(=O)Nc1ccccc1	29	i	i	3	i	i
Cc1ccc(NC(=O)Nc2ccccc2)cc1[N+](=O)[O-]	11	i	i	?	i	i
CCN1CCN(Cc2nc3c(c(=O)n(C)c(=O)n3C)n2CCCc2ccccc2)CC1	-16	.	.	.	.	.
CNc1nc(-c2ccc3c(c2)CCN3C(=O)c2ccc(F)cc2)cs1	16	i	.	.	.	.
COc1ccc(-n2nc(C(=O)NCC(=O)NCCCN3CCCCCC3)c3ccccc3c2=O)cc1Cl	44	i	i	17	i	i
Cc1cc(C(=O)Nc2ccc(S(=O)(=O)N3CCCC3)cc2)cs1	1	i	i	5	i	i
Fc1ccc(C2=Nn3c(Cc4ccccc4F)nnc3SC2)cc1	62*	i	i	-1	i	i
C#CCN1C(=O)C(O)(c2c(C)[nH]c3ccccc23)c2ccccc21 (stereo not drawn)	30	i	i	0	i	i
COc1ccc(N=Cc2c(O)[nH]c3ccccc23)cc1	49	i	i	-4	i	i
COC(=O)c1sccc1NC(=O)Nc1ccccc1F	63*	i	i	9	i	i
Cc1nc(SCC(=O)c2ccccc2)n[nH]1	98*	i	i	6	i	i
COc1ccc(CNC(=O)C(=O)NCCCn2ccnc2)cc1	3	i	i	3	i	i
Cc1cc(=O)n2[nH]cnc2n1	4	i	i	1	i	i
Cc1ccc(-c2c[nH]c(=S)n2-c2ccccc2)cc1	45	i	i	2	i	i
CC(C)Cn1c(-c2csc3ccccc23)n[nH]c1=S	106*	i	i	8	i	i
CCCn1c2ccccc2c2cnn(CC(=O)O)c(=O)c21	.	i	i	1	i	i
Cc1[nH]n(-c2ccc([N+](=O)[O-])cc2)c(=O)c1C=NCC1CCCO1 (stereo not drawn)	-13	i	i	11	i	i
CCn1c(-c2ccc(-c3ccccc3)cc2)c[nH]c1=S	97*	i	i	-3	i	i
Fc1c(F)c(F)c(N/N=C/c2c[nH]c3ccccc23)c(F)c1F	-6	i	i	32*	i	i
COc1ccc(C2NC(c3ccc(OC)cc3OC)C(C)C(=O)C2C)c(OC)c1 (stereo not drawn)	6	-5.9*	i	-1	i	i
N#C[C@H]1C(O)C(O)c2ccccc2N1C(=O)c1ccccc1 (stereo partly drawn)	.	i	i	5	i	i
Cc1nc(-c2ccc(S(=O)(=O)Nc3ccc(S(N)(=O)=O)cc3)cc2)co1	27	i	i	5	i	i
COC(=O)CN1C(c2ccc(OC)cc2)=Nc2ccc(Cl)cc2C1c1ccccc1 (stereo not drawn)	-24	i	i	5	i	i
